cytoskel mod – modifiers of F-actin cytoskeleton organization, primary screen, imaging, HUVEC, phalloidin staining, high-content imaging; HUVEC TNFa F-actin phalloidin imaging; inhibition, % at 2 µM; 91,000 tested, 0.18% active;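 active = inhibition above the batch mean plus 3 SD and confirmed as a hit by visual image inspection, cut at about 30% in these data, passing the limit was not always enough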
E-sel TNF inh – E-selectin induction blockers in HUVEC – imaging, immunofluorescence, high content, primary screen; HUVEC TNFa-induced E-selectin immunofluorescence; inhibition, % at 2 µM; 120,000 tested, 0.71% active;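 active = inhibition above the batch mean plus 3 SD, and confirmed as a hit on visual image review, cut at about 43% in these data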;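 note: 0% = TNF-stimulated DMSO wells and 100% = unstimulated control wells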
CYP2C19 inhib – blockers of cytochrome P450 2C19 activity – biochemical, luminescence, ADME assay, primary screen; P33261; CYP2C19 Supersomes, luciferin-H EGE luminescence, 30 min; inhibition, % at 5 µM; 96,000 tested, 21% active; AID 778, 2007;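 active = CYP2C19 inhibition above a set limit at 5 µM in the primary screen, cut at about 50% in these data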;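 note: plate controls were negative control wells for no effect and 2.5 mM tranylcypromine positive control for full effect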
CYP2C9 act – human CYP2C9 activators, primary screen, biochemical, luminescence | activation factor at 5 µM | 96,000 tested, 1.4% active | Cytochrome P450 2C9 (Homo sapiens), P11712 | AID 1024, 2008 | recombinant CYP2C9, luciferin-H conversion; stronger effect = higher value; factor 1 = untreated enzyme, 0 = blocked;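 active = activation factor of 2 or more for CYP2C9 at a 5 µM dose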;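 note: 0 = sulfaphenazole-blocked wells and 1 = vehicle-only wells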
Target sequence (P11712 whole entry, looked up): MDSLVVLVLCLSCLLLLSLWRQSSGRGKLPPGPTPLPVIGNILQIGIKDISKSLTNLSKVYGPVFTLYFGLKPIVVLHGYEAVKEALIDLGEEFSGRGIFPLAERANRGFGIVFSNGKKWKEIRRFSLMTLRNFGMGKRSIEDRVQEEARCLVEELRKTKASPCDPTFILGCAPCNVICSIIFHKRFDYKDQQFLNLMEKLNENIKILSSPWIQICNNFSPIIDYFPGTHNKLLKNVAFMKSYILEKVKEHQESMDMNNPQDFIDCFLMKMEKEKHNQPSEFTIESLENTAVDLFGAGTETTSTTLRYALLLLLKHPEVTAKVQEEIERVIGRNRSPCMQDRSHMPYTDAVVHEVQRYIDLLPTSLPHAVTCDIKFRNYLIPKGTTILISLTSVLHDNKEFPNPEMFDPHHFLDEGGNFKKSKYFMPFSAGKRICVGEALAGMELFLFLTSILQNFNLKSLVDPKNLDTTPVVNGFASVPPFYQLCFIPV
CYP2C19 act – human CYP2C19 activators, primary screen, biochemical, luminescence; recombinant CYP2C19, luciferin-H EGE luminescence; stronger effect = higher value; 0 = fully inhibited enzyme, 1 = untreated enzyme; activation factor at 5 µM; 96,000 tested, under 10 active; Cytochrome P450 2C19 (Homo sapiens), P33261;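 active = activation factor of at least 2 at 5 µM in the primary screen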;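 note: 0 = wells with 2.5 mM tranylcypromine and 1 = vehicle-only wells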
CYP2C9 inhib – blockers of cytochrome P450 2C9 activity – biochemical, luminescence, ADME assay, primary screen. P11712. CYP2C9 Supersomes, luciferin-H conversion. inhibition, % at 5 µM. 96,000 tested, 20% active. AID 777, 2007;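 active = blocking of liver enzyme CYP2C9 beyond about 50% at 5 µM, limit read from the data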
* = called active by the depositor; nt = no result given. Only some compounds are listed: those with a hit (about 22% of all), similar ones and a draw of the others.

SMILES	cytoskel mod	E-sel TNF inh	CYP2C19 inhib	CYP2C9 act	CYP2C19 act	CYP2C9 inhib
COc1ccc(C(=O)CSc2nnc(C(CO)NC(=O)c3ccc(OC)cc3)n2C)cc1 (configuration not stated)	-11	-15	44	0.3	0.6	71*
O=C1CCCC2=C1C(c1ccsc1)CC(=O)N2c1ccccc1 (configuration not stated)	8	36	38	0.7	0.6	32
CN(C)S(=O)(=O)c1ccc2c(c1)nc1n2CCC1	-4	7	-23	1.5	1.2	-48
COc1ccc(-n2c(SCC(=O)NCc3ccco3)nc3c([nH]c4ccccc43)c2=O)cc1	-5	82*	-7	1	1.1	-2
COc1ccccc1C(=O)N1C(CC(=O)Nc2cc(Cl)ccc2C)C(=O)NC2CCCCC21 (configuration not stated)	-7	37	34	0.7	0.7	26
CCn1c(C(=O)NCc2ccccn2)cc2sccc21	nt	-40	66*	0.7	0.3	27
O=C(NCCCn1ccnc1)/C(=C/c1ccccc1)NC(=O)c1ccccc1	nt	-18	nt	nt	nt	nt
CC1(C)[N+]([O-])=C2C(=[N+]([O-])C1(C)C)c1ccccc1/C2=N\O	-11	9	38	0.9	0.6	13
O=C(c1ccc(CNS(=O)(=O)c2ccccc2)cc1)N1CCN(Cc2ccccc2)CC1	nt	9	41	0.5	0.6	46
C=CCn1c(SCC(=O)/C(C#N)=C(\C)N)nc2sc(CC)cc2c1=O	nt	-11	nt	nt	nt	nt
CCOc1ccc(S(=O)(=O)NCc2csc(C)n2)cc1	7	15	43	1	0.6	-5
CCOC(=O)c1oc2ccccc2c1CSc1nnnn1-c1ccc(C)cc1	-5	-10	nt	nt	nt	nt
Cc1ccc(Sc2ncccc2COC(=O)Nc2c(C)cccc2C)cc1	-7	-38	20	0.7	0.8	27
CCCOc1ccccc1C1CC(=O)NC(C)=C1C(=O)OCC(C)C (configuration not stated)	0	4	56*	1.1	0.4	-6
CC1CCc2c(sc(NC(=O)C(=O)NCc3ccco3)c2C#N)C1 (configuration not stated)	5	-3	13	0.3	0.9	68*
O=C(NCCN1CCOCC1)c1ccc(=O)oc1	-25	-17	-16	0.9	1.2	6
O=C(Nc1cc(C(F)(F)F)ccc1N1CCOCC1)c1cccc(F)c1	-4	6	83*	1	0.2	4
CC(=O)Nc1cc(C(=O)OCC(=O)c2ccc(Cl)cc2Cl)ccc1C	-31	-6	34	2*	0.7	-102
COc1cccc(-n2nnnc2SCC(=O)NCc2ccc3c(c2)OCO3)c1	8	-29	88*	0.4	0.1	60*
Fc1cccc(Cl)c1CSc1ncn[nH]1	-31	-47	8	1	0.9	-3
Cc1c(C(=O)NCc2cccnc2)oc2ccc(S(=O)(=O)N3CC(C)CC(C)C3)cc12 (configuration not stated)	nt	0	8	0.7	0.9	26
O=C(Cc1csc(-c2ccccc2)n1)NCc1cccs1	nt	-10	nt	nt	nt	nt
Cc1cc(C)c(OCC(=O)Nc2ccc(NC(=O)c3ccco3)cc2)c([N+](=O)[O-])c1	nt	4	nt	nt	nt	nt
C=CCn1c(SCC(=O)NC(=O)NC2CCCC2)nnc1C1CCCCC1	8	42	nt	nt	nt	nt
Cc1cc(C(=O)NNC(=O)CCN2CCN(c3ccccc3)CC2)c2ccccc2n1	nt	-1	nt	nt	nt	nt
SMILES	cytoskel mod	E-sel TNF inh	CYP2C19 inhib	CYP2C9 act	CYP2C19 act	CYP2C9 inhib
CCCCc1nc2ccccc2c(=O)n1NC(=O)c1c(O)c2cccc3c2n(c1=O)CCC3	nt	nt	8	0.5	0.9	53*
C=CCNC(=O)c1ccc(CNS(=O)(=O)c2ccc(NC(C)=O)cc2)cc1	4	-76	9	0.4	0.9	57*
O=C(C1CCN(S(=O)(=O)N2CCC3(CC2)OCCO3)CC1)N1CCC(Cc2ccccc2)CC1	-3	-13	58*	0.2	0.4	76*
COC(=O)c1ccc(N2CCC(c3cc(-c4ccc(OC)cc4)n[nH]3)CC2)c([N+](=O)[O-])c1	-1	24	48	0.5	0.5	49
CC1=C(C(=O)Nc2ccccc2)C(c2ccc3c(c2)OCO3)C2=C(CCCC2=O)N1 (configuration not stated)	-1	nt	66*	0.5	0.3	53*
Cc1onc(-c2c(F)cccc2Cl)c1C(=O)Nc1sc2c(c1C(N)=O)CCC2	-4	-24	21	0.3	0.8	74*
CCc1nc2ccccc2c(C(=O)OCC(=O)NCc2ccco2)c1C	-4	-2	56*	0.5	0.4	47
Nc1nnc(SCC(=O)N2CCN(Cc3ccccc3)CC2)s1	-6	-4	68*	0.5	0.3	53*
COc1ccc(-c2nc(SCc3ccccc3)n(C(=O)c3ccco3)n2)cc1	4	6	-6	0.7	1.1	27
CCc1ccc(-c2cc(C(=O)Nc3c(C)n(C)n(-c4ccccc4)c3=O)c3ccccc3n2)s1	8	3	51*	0.6	0.5	41
CCc1cccc(NC(=O)CN(C)S(=O)(=O)c2cnc[nH]2)c1	3	12	95*	0.1	0	95*
COCCNC(=O)CN(C(=O)Cn1nnc2ccccc21)c1ccc(F)c(Cl)c1	nt	2	56*	1.1	0.4	-5
Cc1oc(-c2cccs2)nc1CS(=O)CC(=O)NCCCN1CC(C)CC(C)C1 (configuration not stated)	-7	-21	3	0.3	1	69*
O=C1OC(c2ccc3c(c2)OCO3)N(C(=O)c2ccc(Cl)c(Cl)c2)c2ccccc21 (configuration not stated)	6	18	84*	0.1	0.2	86*
CCCCOC(=O)c1ccc(OC(=O)c2cccnc2)cc1	16	22	19	1.1	0.8	-6
CC(C)Oc1nnnn1-c1ccccc1	27	-14	39	0.4	0.6	63*
COCC(=O)Nc1nc(-c2ccccc2)c(C)s1	nt	-49	52*	0.8	0.5	18
COc1ccc(C(=O)NC(C)c2nnc(SCC(=O)Nc3nc4ccccc4s3)n2C)cc1 (configuration not stated)	-10	10	65*	0.3	0.3	72*
O=C(Nc1ccc2cn[nH]c2c1)c1ccccc1F	nt	17	nt	nt	nt	nt
Cc1cccc(Oc2cnn(C(C)(C)C)c(=O)c2Cl)c1	-12	1	nt	nt	nt	nt
COc1ccc(C(C)(C)C)cc1NC(=O)COC(=O)c1ccc([N+](=O)[O-])o1	nt	-3	nt	nt	nt	nt
N#Cc1cc(C#N)c(N2CCN(c3ccccn3)CC2)nc1N	-20	13	65*	0.6	0.3	44
CC(C)C(C(=O)NCc1ccco1)N(C(=O)CNS(=O)(=O)c1ccccc1)C1CCCC1 (configuration not stated)	4	10	7	1.2	0.9	-19
Cn1c(NC(=O)Cc2ccc(F)cc2)cc(=O)n(C)c1=O	8	4	-13	1.1	1.1	-14

Source: PubChem BioAssay
